# Test results: PubChem BioAssay (Tox21)
# Results filed as inconclusive are left out. Where a call stands in place of a potency, no number is given. Calls of active or inactive are those of the source. Unless noted, the call rests on the fitted dose curve; in most records, active means well fitted curve in the direction sought with a large enough effect in the repeat runs; inconclusive means weak or mixed curves; inactive means no such curve, though single readings can be large; an effect the other way counts as inactive or inconclusive.
# Experiments:
# [1] = qHTS assay to identify small molecule agonists of the sonic hedgehog signaling (Shh) pathway (AID 1259368; calls by dose curve;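 further: NIH/3T3-derived 3T3Gli1-Luc cells carrying a stable Gli1-driven firefly luciferase reporter; series mostly up to about 92 µM; nearly all actives have a fitted effect of over 15% in size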)
# Procedure, shortened: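 Stable NIH/3T3 Gli1-Luc reporter clone; 24 hr cpd exposure after a 4 hr settling period; luminescence endpoint.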
# [2] = qHTS assay to identify small molecule antagonists of the sonic hedgehog signaling (Shh) pathway (AID 1259369; calls by dose curve; further: nearly all actives have a fitted effect of over 45% in size; further: potency means the concentration at half of the fitted maximal effect)
# Procedure, shortened: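 Gli1 transcriptional reporter (firefly Luc) in NIH/3T3 background, conditioned-medium activated. 24hr exposure, luminescence endpoint.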
# [3] = qHTS assay to identify small molecule agonists of the androgen receptor (AR) signaling pathway in the presence of an antagonist - cell viability counter screen (AID 1259379);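 further: MDA-kb2 human breast cancer cells carrying an MMTV luciferase reporter; series mostly up to about 92 µM; nearly all actives have a fitted effect of over 25% in size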
# Procedure, shortened: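 Counter screen for cell viability run in parallel with the AR agonist-mode luciferase assay. MDA-kb2 cells were co-treated with nilutamide (3.0uM final) and compounds, then incubated 16 hr at 37C, and CellTiter-Fluor fluorescence was measured.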
# [4] = qHTS assay to identify small molecule agonists of the estrogen receptor beta (ER-beta) signaling pathway - cell viability counter screen (AID 1259380); further: nearly all actives have a fitted effect of over 30% in size
# Procedure, shortened: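 In this qHTS counter screen, HEK293T cells carrying an ER-beta/UAS beta-lactamase reporter, grown in 2% charcoal-stripped FBS, received compound for 16 hr; ATP-based CellTiter-Glo luminescence was then read after 30 min at room temperature.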
# [5] = target: Androgen receptor (Homo sapiens) (UniProt P10275); experiment: qHTS assay to identify small molecule agonists of the androgen receptor (AR) signaling pathway in the presence of an antagonist (AID 1259381; calls by dose curve; further: nearly all actives have a fitted effect of over 15% in size)
# Procedure, shortened: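 AR antagonist background: nilutamide 3.0uM final. Cell line: MDA-kb2, MMTV-driven luciferase, responsive to both AR and GR. Exposure 16hr, 37C, no CO2; ONE-Glo luminescence.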
# [6] = qHTS assay to identify small molecule antagonists of the estrogen receptor beta (ER-beta) signaling pathway - cell viability counter screen (AID 1259382); further: series mostly up to about 92 µM; nearly all actives have a fitted effect of over 55% in size
# Procedure, shortened: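 HEK293T ER-beta-UAS-bla, 2% charcoal-stripped FBS; compounds + 1nM E2 16 hr 37C; CellTiter-Glo luminescence, 30 min RT.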
# [7] = target: Estrogen receptor (Homo sapiens) (UniProt P03372); experiment: qHTS assay to identify small molecule agonists of the estrogen receptor alpha (ER-alpha) signaling pathway in the presence of an antagonist (AID 1259383; calls by dose curve; further: top concentration of the series differs between compounds; nearly all actives have a fitted effect of over 15% in size)
# Procedure, shortened: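 ER-alpha agonism measured under antagonist challenge: 10.0nM ICI-182,780 (final) plus compound, 15 concentrations, 22hr, VM7Luc4E2 ERE-luciferase cells. Read by luminescence.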
# [8] = qHTS assay to identify small molecule agonists or antagonists of the thyroid stimulating hormone receptor (TSHR) signaling pathway - wild type cell line counter screen (AID 1259384; calls by dose curve)
# Procedure, shortened: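 Wild-type HEK293 cells were plated 18 h at 37 C/5% CO2, pin-dosed with compound plus Ro20-1724 medium, held 30 min at room temperature, then given cAMP-d2 and anti-cAMP-cryptate; fluorescence was read after 1 h. Fifteen concentrations, triplicate.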
# [9] = target: Thyrotropin receptor (Homo sapiens) (UniProt P16473); experiment: qHTS assay to identify small molecule antagonists of the thyroid stimulating hormone receptor (TSHR) signaling pathway (AID 1259385; calls by dose curve; further: nearly all actives have a fitted effect of over 20% in size)
# Procedure, shortened: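 TSHR-HEK293 cells were plated and held 18 h at 37C/5% CO2, then given compound plus Ro20-1724 and stimulated with TSH at 1.5 ng/mL final. After 30 min at room temperature, cAMP was detected with cAMP-d2/anti-cAMP-cryptate (1 h) by fluorescence.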
# [10] = qHTS assay to identify small molecule agonists of the estrogen receptor alpha (ER-alpha) signaling pathway in the presence of an antagonist - cell viability counter screen (AID 1259386);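 further: series mostly up to about 92 µM; cells exposed to compounds for 22 h at 37 °C before the viability read; nearly all actives have a fitted effect of over 30% in size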
# Procedure, shortened: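 Steps: 5-day stripped-FBS culture; seed and incubate 24hr; add ICI-182,780 (10.0nM final); pin 15-point compound titration; incubate 22hr at 37C; add CellTiter-Fluor at 21hr; read fluorescence.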
# [11] = target: Progesterone receptor (Homo sapiens) (UniProt P06401); experiment: qHTS assay to identify small molecule antagonists of the progesterone receptor (PR) signaling pathway (AID 1346795; active means well fitted inhibition curve with a large enough effect in the signal ratio in the repeat runs, not every such curve was filed as active; the % refers to the signal ratio)
# Procedure, shortened: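 Antagonist mode: compounds tested against 1 nM (final) promegestone stimulation in HEK293T cells expressing PR-UAS-bla reporter, 16 hr at 37C, 5% CO2; beta-lactamase activity detected via B/G FRET substrate after 2 hr at room temperature.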
# [12] = qHTS assay to identify small molecule antagonists of the progesterone receptor (PR) signaling pathway - cell viability counter screen (AID 1346798); further: series mostly up to about 92 µM; nearly all actives have a fitted effect of over 50% in size
# Procedure, shortened: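 Counter screen for cytotoxicity: viability of PR-UAS-bla HEK293T cells was measured with CellTiter-Glo luminescence following 16 hr compound exposure in the presence of R5020.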
# [13] = qHTS assay to identify small molecule agonists of the progesterone receptor (PR) signaling pathway - cell viability counter screen (AID 1346799; calls by dose curve; further: nearly all actives have a fitted effect of over 45% in size)
# Procedure, shortened: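 Cells (PR-UAS-bla HEK293T) are plated at 3,000/well in 2% charcoal-stripped FBS medium, rested 6 hr, dosed and incubated 16 hr at 37C. CellTiter-Glo is then added and luminescence measured after 30 min at room temperature.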
# [14] = qHTS assay to identify small molecule antagonists of the TGF-beta/Smad signaling pathway - cell viability counter screen (AID 1346824); further: nearly all actives have a fitted effect of over 50% in size
# Procedure, shortened: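 SBE-bla HEK 293T cells were plated overnight at 37 C, then given compounds in DMSO plus TGF-beta1 (added as 0.25 ng/mL solution) for 5 hr. After the bla read, CellTiter-Glo was added to the same wells and luminescence read after 30 min at room temperature.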
# [15] = qHTS assay to identify small molecule agonists of the TGF-beta/Smad signaling pathway (AID 1346859; active means well fitted activation curve with a large enough effect in the signal ratio in the repeat runs, not every such curve was filed as active; the % refers to the signal ratio; further: series mostly up to about 77 µM)
# Procedure, shortened: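 Reporter line: HEK 293T with stably integrated SBE-controlled beta-lactamase. Compound exposure lasts 5 hr at 37 C and 5% CO2; substrate loading follows for 2 hr at room temperature, with emission read at 460 and 530 nm.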
# [16] = target: Thyrotropin-releasing hormone receptor (Homo sapiens) (UniProt P34981); experiment: qHTS assay to identify small molecule antagonists of the thyrotropin-releasing hormone receptor (TRHR) signaling pathway (AID 1346877; active means well fitted inhibition curve with a large enough effect in the repeat runs, not every such curve was filed as active; further: series mostly up to about 51 µM)
# Procedure, shortened: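 Human TRHR in HEK293 cells; inhibition of the intracellular calcium rise triggered by 1 nM TRH was followed by fluorescence over 3 min. Compounds were run at 15 concentrations, three replicates each.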
# [17] = target: Estrogen receptor beta (Homo sapiens) (UniProt Q92731); experiment: qHTS assay to identify small molecule antagonists of the estrogen receptor beta (ER-beta) signaling pathway (AID 1259378; active means well fitted inhibition curve with a large enough effect in the signal ratio in the repeat runs, not every such curve was filed as active; the % refers to the signal ratio)
# Procedure, shortened: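 ER-beta-UAS-bla HEK293T (GripTite) cells in 2% charcoal-stripped FBS medium were preincubated 6 hr at 37C, dosed with compound, then stimulated with 1 nM E2 (final) for 16 hr; beta-lactamase reporter read by B/G FRET fluorescence after 2 hr substrate loading.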
# [18] = target: Progesterone receptor (Homo sapiens) (UniProt P06401); experiment: qHTS assay to identify small molecule agonists of the progesterone receptor (PR) signaling pathway (AID 1346784; calls by dose curve; further: nearly all actives have a fitted effect of over 30% in size)
# Procedure, shortened: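 Cells (PR-UAS-bla HEK 293T, GripTite) were plated in assay medium containing 2% charcoal-stripped FBS and incubated 6 hr. Test compounds in DMSO were added for 16 hr at 37C. FRET substrate was then loaded for 2 hr at room temperature before fluorescence reading.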
# [19] = qHTS assay to identify small molecule agonists of the TGF-beta/Smad signaling pathway - cell viability counter screen (AID 1346829); further: top concentration of the series differs between compounds; nearly all actives have a fitted effect of over 45% in size
# Procedure, shortened: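 Tox21 qHTS format: SBE-bla HEK 293T cells treated with DMSO-dissolved compounds for 5 hr; CellTiter-Glo luminescence after 30 min at room temperature.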
# [20] = target: Estrogen receptor beta (Homo sapiens) (UniProt Q92731); experiment: qHTS assay to identify small molecule agonists of the estrogen receptor beta (ER-beta) signaling pathway (AID 1259377; active means well fitted activation curve with a large enough effect in the signal ratio in the repeat runs, not every such curve was filed as active; the % refers to the signal ratio)
# Procedure, shortened: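 Agonist mode cell assay in GripTite HEK293T cells expressing an ER-beta fusion that drives beta-lactamase from an Upstream Activator Sequence; 16 hr compound exposure at 37C, then 2 h LiveBLAzer B/G FRET substrate at room temperature, fluorescence read-out.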
# Chain of Thyrotropin receptor (Homo sapiens) (P16473 whole entry, looked up): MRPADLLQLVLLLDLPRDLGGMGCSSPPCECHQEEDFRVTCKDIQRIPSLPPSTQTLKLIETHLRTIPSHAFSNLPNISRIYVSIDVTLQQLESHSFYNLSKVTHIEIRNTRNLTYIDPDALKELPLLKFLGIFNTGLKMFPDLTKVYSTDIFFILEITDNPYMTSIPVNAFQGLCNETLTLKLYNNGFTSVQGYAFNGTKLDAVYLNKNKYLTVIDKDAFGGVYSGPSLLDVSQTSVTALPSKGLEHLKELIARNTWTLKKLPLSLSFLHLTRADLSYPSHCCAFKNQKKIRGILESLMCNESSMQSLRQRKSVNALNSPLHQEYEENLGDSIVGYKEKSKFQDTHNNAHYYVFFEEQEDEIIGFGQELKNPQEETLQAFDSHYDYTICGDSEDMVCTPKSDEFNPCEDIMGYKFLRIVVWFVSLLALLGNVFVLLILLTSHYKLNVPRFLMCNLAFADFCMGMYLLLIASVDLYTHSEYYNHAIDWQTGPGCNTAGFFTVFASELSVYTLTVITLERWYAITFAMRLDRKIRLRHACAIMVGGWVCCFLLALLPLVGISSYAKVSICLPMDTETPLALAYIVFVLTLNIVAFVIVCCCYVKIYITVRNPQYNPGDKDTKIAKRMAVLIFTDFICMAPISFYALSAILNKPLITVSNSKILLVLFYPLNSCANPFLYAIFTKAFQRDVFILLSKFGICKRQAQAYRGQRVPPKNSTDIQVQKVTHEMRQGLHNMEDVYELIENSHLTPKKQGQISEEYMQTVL
# Chain of Androgen receptor (Homo sapiens) (P10275 whole entry, looked up): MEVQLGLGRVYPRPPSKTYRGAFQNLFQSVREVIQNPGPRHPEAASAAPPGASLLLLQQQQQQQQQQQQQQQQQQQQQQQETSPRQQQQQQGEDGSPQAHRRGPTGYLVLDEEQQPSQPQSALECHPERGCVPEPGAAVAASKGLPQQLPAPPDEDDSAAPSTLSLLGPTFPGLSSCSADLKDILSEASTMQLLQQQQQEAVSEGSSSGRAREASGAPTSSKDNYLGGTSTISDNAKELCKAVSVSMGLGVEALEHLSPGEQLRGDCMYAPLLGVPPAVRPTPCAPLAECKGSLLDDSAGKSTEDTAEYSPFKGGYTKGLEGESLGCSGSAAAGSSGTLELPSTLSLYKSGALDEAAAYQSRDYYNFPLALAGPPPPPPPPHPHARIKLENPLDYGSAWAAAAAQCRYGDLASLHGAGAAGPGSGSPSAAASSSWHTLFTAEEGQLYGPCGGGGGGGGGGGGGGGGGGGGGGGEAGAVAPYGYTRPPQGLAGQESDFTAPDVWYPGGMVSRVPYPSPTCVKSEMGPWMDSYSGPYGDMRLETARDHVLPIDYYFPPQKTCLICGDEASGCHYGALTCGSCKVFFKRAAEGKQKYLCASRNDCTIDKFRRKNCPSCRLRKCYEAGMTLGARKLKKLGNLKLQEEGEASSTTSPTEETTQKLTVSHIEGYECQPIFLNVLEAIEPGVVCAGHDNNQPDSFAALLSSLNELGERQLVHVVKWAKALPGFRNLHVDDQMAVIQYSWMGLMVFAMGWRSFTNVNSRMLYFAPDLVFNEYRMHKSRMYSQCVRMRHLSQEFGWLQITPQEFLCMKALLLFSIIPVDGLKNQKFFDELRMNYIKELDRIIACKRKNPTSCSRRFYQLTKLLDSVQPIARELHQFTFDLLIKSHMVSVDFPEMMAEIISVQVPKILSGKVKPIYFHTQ
# Chain of Estrogen receptor (Homo sapiens) (P03372 whole entry, looked up): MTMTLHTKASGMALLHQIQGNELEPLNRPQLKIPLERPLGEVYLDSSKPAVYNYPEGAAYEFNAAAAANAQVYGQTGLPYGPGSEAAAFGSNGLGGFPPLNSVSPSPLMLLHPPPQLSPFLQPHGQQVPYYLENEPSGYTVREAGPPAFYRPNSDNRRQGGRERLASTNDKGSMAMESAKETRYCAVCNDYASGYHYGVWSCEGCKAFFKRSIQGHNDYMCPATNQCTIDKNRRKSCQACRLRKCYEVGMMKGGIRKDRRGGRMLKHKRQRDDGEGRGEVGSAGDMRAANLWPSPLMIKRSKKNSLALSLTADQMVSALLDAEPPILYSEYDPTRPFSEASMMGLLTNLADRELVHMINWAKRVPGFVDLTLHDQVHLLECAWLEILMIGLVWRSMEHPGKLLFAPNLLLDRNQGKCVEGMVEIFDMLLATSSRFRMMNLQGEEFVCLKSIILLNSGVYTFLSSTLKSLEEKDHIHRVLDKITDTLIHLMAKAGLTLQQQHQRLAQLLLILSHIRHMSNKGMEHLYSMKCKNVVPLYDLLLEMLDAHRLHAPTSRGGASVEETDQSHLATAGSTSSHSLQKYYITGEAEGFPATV
# Chain of Thyrotropin-releasing hormone receptor (Homo sapiens) (P34981 whole entry, looked up): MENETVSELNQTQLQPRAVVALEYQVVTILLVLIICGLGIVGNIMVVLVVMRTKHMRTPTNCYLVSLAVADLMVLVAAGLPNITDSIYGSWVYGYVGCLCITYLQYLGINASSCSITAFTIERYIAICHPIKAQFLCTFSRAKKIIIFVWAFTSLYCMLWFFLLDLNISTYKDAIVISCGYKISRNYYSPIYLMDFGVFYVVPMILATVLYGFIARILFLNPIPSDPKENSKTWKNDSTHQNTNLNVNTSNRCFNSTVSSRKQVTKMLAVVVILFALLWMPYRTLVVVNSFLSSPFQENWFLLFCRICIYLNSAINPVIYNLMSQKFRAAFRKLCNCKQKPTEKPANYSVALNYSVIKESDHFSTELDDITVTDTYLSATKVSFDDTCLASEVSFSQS
# Chain of Progesterone receptor (Homo sapiens) (P06401 whole entry, looked up): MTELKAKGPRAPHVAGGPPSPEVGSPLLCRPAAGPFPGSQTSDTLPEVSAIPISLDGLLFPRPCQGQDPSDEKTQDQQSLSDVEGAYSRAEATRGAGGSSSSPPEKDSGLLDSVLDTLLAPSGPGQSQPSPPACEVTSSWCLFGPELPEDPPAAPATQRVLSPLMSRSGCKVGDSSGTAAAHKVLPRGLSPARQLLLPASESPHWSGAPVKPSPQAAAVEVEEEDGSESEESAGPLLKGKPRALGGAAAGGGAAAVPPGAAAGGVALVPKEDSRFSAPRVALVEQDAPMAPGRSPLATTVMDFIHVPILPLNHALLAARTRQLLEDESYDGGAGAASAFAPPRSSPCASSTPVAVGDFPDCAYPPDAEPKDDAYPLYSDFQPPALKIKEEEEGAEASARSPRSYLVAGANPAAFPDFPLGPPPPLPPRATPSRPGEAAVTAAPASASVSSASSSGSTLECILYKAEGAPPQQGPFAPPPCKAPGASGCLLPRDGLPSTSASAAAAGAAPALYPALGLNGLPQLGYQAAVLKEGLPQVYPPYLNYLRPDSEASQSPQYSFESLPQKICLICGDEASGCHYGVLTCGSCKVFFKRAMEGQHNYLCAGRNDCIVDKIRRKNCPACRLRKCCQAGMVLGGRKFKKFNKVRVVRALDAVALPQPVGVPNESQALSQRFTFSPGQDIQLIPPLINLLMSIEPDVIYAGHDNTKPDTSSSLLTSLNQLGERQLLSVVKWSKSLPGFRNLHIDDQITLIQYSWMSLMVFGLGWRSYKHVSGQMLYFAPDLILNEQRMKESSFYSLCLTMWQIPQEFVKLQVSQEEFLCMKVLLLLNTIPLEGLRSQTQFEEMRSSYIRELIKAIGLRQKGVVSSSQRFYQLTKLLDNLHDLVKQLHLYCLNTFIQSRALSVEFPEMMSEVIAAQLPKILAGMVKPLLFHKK
# Chain of Estrogen receptor beta (Homo sapiens) (Q92731 whole entry, looked up, the tested form may be a part): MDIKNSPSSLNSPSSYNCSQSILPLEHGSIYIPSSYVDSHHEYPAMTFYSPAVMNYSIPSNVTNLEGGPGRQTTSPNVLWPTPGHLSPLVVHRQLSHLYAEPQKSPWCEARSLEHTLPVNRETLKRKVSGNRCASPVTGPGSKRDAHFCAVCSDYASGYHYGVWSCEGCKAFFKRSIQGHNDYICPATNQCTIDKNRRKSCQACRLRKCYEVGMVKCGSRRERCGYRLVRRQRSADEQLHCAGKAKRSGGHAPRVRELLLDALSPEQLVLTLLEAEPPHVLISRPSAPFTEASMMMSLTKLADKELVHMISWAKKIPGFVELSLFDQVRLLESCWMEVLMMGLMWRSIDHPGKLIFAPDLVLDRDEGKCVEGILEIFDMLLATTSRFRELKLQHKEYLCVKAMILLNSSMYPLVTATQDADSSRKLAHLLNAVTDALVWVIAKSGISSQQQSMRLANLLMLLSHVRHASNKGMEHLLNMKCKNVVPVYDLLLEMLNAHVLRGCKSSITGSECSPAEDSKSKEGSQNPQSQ
SMILES,Potency [1],Potency [2],Potency [3],Potency [4],Potency [5],Potency [6],Potency [7],outcome [8],Potency [9],Potency [10],Potency [11],Potency [12],Potency [13],outcome [14],outcome [15],outcome [16],Potency [17],Potency [18],outcome [19],Potency [20]
O=C(O)Cc1ccc(-c2ccccc2)cc1,inactive,inactive,inactive,inactive,inactive,inactive,inactive,inactive,inactive,inactive,inactive,inactive,inactive,inactive,inactive,inactive,–,–,–,–
CCn1nc(C)c2c1C(=O)NCC(c1ccc(O)cc1)=N2,inactive,12.2 nM (active),inactive,inactive,–,inactive,–,–,–,inactive,inactive,inactive,–,inactive,inactive,–,inactive,inactive,inactive,–
ON(Cc1ccccc1)Cc1ccccc1,inactive,inactive,inactive,inactive,inactive,inactive,inactive,inactive,inactive,inactive,inactive,inactive,inactive,inactive,inactive,inactive,–,inactive,inactive,–
O=[N+]([O-])c1cccc(S(=O)(=O)NCCNS(=O)(=O)c2cccc([N+](=O)[O-])c2)c1,inactive,inactive,inactive,inactive,inactive,inactive,inactive,–,–,inactive,inactive,inactive,inactive,inactive,inactive,inactive,–,inactive,inactive,–
CC1=CC(O)CC(C)(C)C1 (configuration not stated),inactive,inactive,inactive,inactive,–,inactive,inactive,–,inactive,inactive,–,inactive,inactive,inactive,inactive,–,–,inactive,–,–
CCCCN(CCCC)C(=S)SSC(=S)N(CCCC)CCCC,inactive,1910 nM (active),–,inactive,–,–,inactive,inactive,–,inactive,inactive,inactive,inactive,inactive,inactive,–,–,inactive,inactive,inactive
COC(=O)[C@@H]1CC2=CC(=O)CC[C@]2(C)[C@@]23O[C@@H]2C[C@@]2(C)[C@@H](CC[C@@]24CCC(=O)O4)[C@H]13,inactive,inactive,inactive,inactive,–,inactive,inactive,inactive,inactive,inactive,–,inactive,inactive,inactive,inactive,inactive,–,–,inactive,–
COc1cc2[nH]c(=O)[nH]c(=O)c2cc1OC,inactive,inactive,inactive,inactive,–,inactive,inactive,inactive,–,–,inactive,inactive,inactive,inactive,inactive,–,–,inactive,inactive,–
COc1ccc([C@@H]2Sc3ccccc3NC(=O)[C@@H]2O)cc1,inactive,inactive,inactive,inactive,inactive,–,inactive,inactive,–,inactive,–,–,inactive,inactive,inactive,–,–,inactive,inactive,–
